# From PubChem BioAssay (NCI)
# Compounds without any hit were thinned out: in the full panel of roughly 83,000, 20% have a hit.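 How to read the values: 0–100, growth inhibition (40 = 60% inhibited); 0, no net growth; -100 to 0, cell death (-40 = 40% of starting cells died; -100 = all dead).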 A number with no mark means an inactive call. Active and inactive are the calls of the source. The calls were made as follows: active = growth percent below 10; inactive = the rest.
# Test system: K-562 leukemia
# Assay: NCI-60 one-dose screen, 48 h (100 = growth as untreated, 0 = no growth, -100 = all killed)
# Settings: 10 µM unless noted
row,Structure (SMILES),growth
1,CN(C(=O)CN1C(=O)/C(=C/c2ccco2)SC1=S)C1CCS(=O)(=O)C1 (centres undefined),85.1%
2,O=C(c1ccc(Cl)cc1)C1[C@H](c2ccccc2Cl)[C@@H](c2ccccc2)NC12C(=O)Nc1ccccc12 (some centres undefined),-36.6% (active)
3,Cc1ccc(Nc2nnc(-c3c[nH]c4ccccc34)o2)c(C)c1,6.22% (active)
4,Cc1ccccc1NC(=O)c1cccc(NC(=O)CCl)c1,28.1%
5,Clc1ccc(CNc2nc(SCCN3CCOCC3)nc3c2cnn3CC(Cl)c2ccc(Br)cc2)cc1 (centres undefined),7.71% (active)
6,CCc1ccc(SC2c3cc(OC)ccc3Oc3nc(N)c(C#N)c(N)c32)cc1 (centres undefined),0.578% (active)
7,O=C(N/N=C/c1ccc(B(O)O)s1)c1[nH]c2ccc(Br)cc2c1-c1ccccc1,2.64% (active)
8,CCN1C(=O)N(CC)C2NNC(Sc3c(C(=O)O)c4ccccc4n(CC(C)C)c3=O)=NC21 (centres undefined),5.86% (active)
9,COc1ccc(/C=C/c2nc3ccccc3c(=O)n2CC(=O)Nc2ccccc2)cc1,84.5%
10,COc1ccc2[nH]c(=O)c(CSc3ccccc3Nc3nccc(-c4ccc5c(c4)OCO5)n3)cc2c1,52.7%
11,Cc1ccc(Cl)cc1NC(=O)N/C(N)=N/c1nc2ccccc2s1,4.45% (active)
12,COc1ccc(OC)c(Cn2cc(C#N)c(N)c2C(=O)c2ccc(Br)cc2)c1,15.2%
13,Cc1ccc(-c2cc(-c3ccccc3)[nH]c(=O)c2C#N)cc1,74.4%
14,Cc1ccc(C(C(=O)NC2CCCCC2)N(Cc2ccccc2Cl)C(=O)c2ccc(CN3CCOCC3)o2)o1 (centres undefined),81.6%
